From ChEMBL document CHEMBL3988442, “University of Dundee, Small-Polar-MMV Screening Library” (2021)

Molecular target: AMP-activated protein kinase, AMPK (Homo sapiens) (UniProt P54646+O43741+P54619+Q9UGJ0+Q9Y478+Q13131+Q9UGI9)
Experiment: AMP-dependent Kinase enzyme assay. An in vitro enzyme assay that detects ADP turnover that is directly proportional to AMPK activity. This uses naive AMPK that is activated during the assay with MK-8722
Type: functional
Design: scale not given: direction of the effect not stated beside the values
Settings: 30 µM

**Q.** How did the Percent Effect turn out when `CC(C)c1ccc(S(=O)(=O)NC2CCN(CC(F)(F)F)C2)cc1` (stereo not given) was run?
**A.** 8.13%

**Q.** With `Cc1nc(C)c(C(=O)N2CCCc3c(F)cccc32)o1` as the compound, how does the Percent Effect read?
**A.** -0.713%

**Q.** `COCCn1ccnc1C1CCN(C(=O)CSc2nnc(C)s2)CC1` was tested. Which Percent Effect did it give?
**A.** 7.22%

**Q.** Which Percent Effect does the source give for `CCc1ccc2nc(C)cc(C(=O)N[C@@H]3CCCNC3)c2c1` here?
**A.** -2.76%

**Q.** How did the Percent Effect turn out when `CC(=O)N1CCC(C(=O)N2CCC2c2nc(-c3ccc(C)s3)no2)CC1` (stereo not given) was run?
**A.** 7.15%

**Q.** Which Percent Effect does the source give for `CN(C)C(CNC(=O)CCNC(=O)OCC(F)(F)F)c1ccsc1` (stereo not given) here?
**A.** 3.22%

**Q.** For `O=C(CC1CCCC1)NCCS(=O)(=O)N1CCN(c2ncccn2)CC1`, which Percent Effect is on record?
**A.** -1.03%

**Q.** Which Percent Effect does the source give for `Cc1nsc(C(=O)NCCc2ccc(Cl)cc2)n1` here?
**A.** -0.0138%

**Q.** For `Cc1ccc(CN2CCS(=O)(=O)C(C)(C)C2)cc1C`, which Percent Effect is on record?
**A.** -0.279%

**Q.** `Cc1cc(C(=O)NCCN2CCCC(C)C2)nn1C(C)(C)C` (stereo not given) was tested. Which Percent Effect did it give?
**A.** -4.71%

**Q.** With `COc1cccc(CCC(=O)Nc2ccn(C)n2)c1OC` as the compound, how does the Percent Effect read?
**A.** 10.3%

**Q.** `COCCN1C(=O)[C@H]2CC[C@@H]1CN(S(=O)(=O)c1ccc(OC)cc1)C2` was tested. Which Percent Effect did it give?
**A.** 13.1%

**Q.** How did the Percent Effect turn out when `CCCC1COCCN1Cc1ccc(C(=O)O)cc1` (stereo not given) was run?
**A.** -3.74%

**Q.** With `OCC1(CCOc2ccccc2)CCN(c2ccc(Cl)cn2)CC1` as the compound, how does the Percent Effect read?
**A.** -2.64%

**Q.** With `CC(=O)NCCNC(=O)c1cc(COc2ccccc2)[nH]n1` as the compound, how does the Percent Effect read?
**A.** 14.5%

**Q.** `O=c1[nH]c2ccc(S(=O)(=O)N(CCO)Cc3ccncc3)cc2[nH]1` was tested. Which Percent Effect did it give?
**A.** 15.8%

**Q.** With `NC(=O)c1ccc(CNC(=O)NCc2cc[nH]n2)cc1` as the compound, how does the Percent Effect read?
**A.** -5.62%

**Q.** `CCN(CC)C(=O)CN1CCCC1C(=O)N(C)C` (stereo not given) was tested. Which Percent Effect did it give?
**A.** -2.41%

**Q.** For `CC(C)c1cc(NCc2csc(N(C)C)n2)nc(N)n1`, which Percent Effect is on record?
**A.** -10.6%

**Q.** For `O=C(COCc1ccccc1)NCc1ccc(O)c(F)c1`, which Percent Effect is on record?
**A.** 8.21%
